Key:
Test in all cases: DAPPL (digital affinity profiling via proximity ligation, sequencing); 10 mM Tris-HCl pH 7.5, 50 mM NaCl, 1 mM DTT, 4% glycerol, room temperature, 30 min; GST-TFs on glutathione beads, 16-mer random dsDNA library, 0.1% formaldehyde crosslink after washing; high values mean tight binding
FEV = target: T1, FEV (Homo sapiens, UniProt Q99581 1-238); settings: protein: recombinant; tags: N-terminal GST; dsDNA, one strand shown
T1 sequence: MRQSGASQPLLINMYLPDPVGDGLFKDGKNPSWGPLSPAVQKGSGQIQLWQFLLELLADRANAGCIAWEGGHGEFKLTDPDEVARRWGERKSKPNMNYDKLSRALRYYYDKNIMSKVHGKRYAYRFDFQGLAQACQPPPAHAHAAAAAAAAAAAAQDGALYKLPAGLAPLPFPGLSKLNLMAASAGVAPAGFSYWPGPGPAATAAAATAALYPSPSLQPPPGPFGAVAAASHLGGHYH
Procedure, shortened: (§1)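 Human transcription factors carrying a GST fusion were produced in yeast, bound to glutathione beads, tagged with DNA barcodes and pooled together with a tag-only sample. Each pool was held with 200 nmole of a random double-stranded 16-mer DNA library in Tris/NaCl/DTT/glycerol buffer for 30 min at room temperature, then washed, crosslinked in 0.1% formaldehyde, proximity-ligated with BsaI/T4 ligase (1 h, 37 °C), PCR-amplified and sequenced on an Illumina NextSeq500. Binding signal is the read frequency of each hexamer for a given factor divided by its frequency in the tag-only sample.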

ETV5 = ETV5 (Homo sapiens, UniProt P41161 1-510); settings: protein: recombinant; tags: N-terminal GST; dsDNA, one strand shown
ETV5, sequence (P41161 whole entry): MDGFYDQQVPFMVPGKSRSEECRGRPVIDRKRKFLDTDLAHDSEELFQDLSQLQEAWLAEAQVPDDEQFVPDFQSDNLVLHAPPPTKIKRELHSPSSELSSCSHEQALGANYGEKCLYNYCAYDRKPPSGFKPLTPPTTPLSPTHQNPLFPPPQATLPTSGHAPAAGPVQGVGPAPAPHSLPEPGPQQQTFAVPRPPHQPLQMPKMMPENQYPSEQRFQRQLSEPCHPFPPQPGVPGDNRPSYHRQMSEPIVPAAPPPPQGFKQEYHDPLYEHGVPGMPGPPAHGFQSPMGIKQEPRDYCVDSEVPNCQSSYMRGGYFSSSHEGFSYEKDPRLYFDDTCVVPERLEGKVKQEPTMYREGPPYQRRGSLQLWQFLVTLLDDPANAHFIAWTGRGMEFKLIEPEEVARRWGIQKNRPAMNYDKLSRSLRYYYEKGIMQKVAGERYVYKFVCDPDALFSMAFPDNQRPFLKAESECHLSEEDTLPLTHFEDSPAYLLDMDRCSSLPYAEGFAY
Procedure, shortened: as §1

HSF1 = HSF1 (Homo sapiens, UniProt Q00613 1-529); settings: protein: recombinant; tags: N-terminal GST; chain copies: 3; dsDNA, one strand shown
HSF1, sequence (Q00613 whole entry): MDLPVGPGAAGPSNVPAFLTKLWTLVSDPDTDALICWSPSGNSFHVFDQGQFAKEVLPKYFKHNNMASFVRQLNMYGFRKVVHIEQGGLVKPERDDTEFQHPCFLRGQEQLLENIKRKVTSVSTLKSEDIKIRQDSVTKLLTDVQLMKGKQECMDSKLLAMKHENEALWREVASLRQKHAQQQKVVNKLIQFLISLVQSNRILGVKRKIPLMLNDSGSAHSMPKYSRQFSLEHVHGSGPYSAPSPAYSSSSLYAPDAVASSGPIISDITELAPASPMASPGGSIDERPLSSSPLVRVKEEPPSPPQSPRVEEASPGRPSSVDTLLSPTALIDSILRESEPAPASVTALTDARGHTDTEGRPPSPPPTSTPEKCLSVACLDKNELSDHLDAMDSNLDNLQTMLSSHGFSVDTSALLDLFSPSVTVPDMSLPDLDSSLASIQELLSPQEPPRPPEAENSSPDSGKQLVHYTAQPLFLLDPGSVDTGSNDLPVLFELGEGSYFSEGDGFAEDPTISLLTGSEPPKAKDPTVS
Procedure, shortened: as §1

SPIC = target: T2, SPIC (Homo sapiens, UniProt Q8N5J4 1-248); settings: protein: recombinant; tags: N-terminal GST; dsDNA, one strand shown
T2 sequence: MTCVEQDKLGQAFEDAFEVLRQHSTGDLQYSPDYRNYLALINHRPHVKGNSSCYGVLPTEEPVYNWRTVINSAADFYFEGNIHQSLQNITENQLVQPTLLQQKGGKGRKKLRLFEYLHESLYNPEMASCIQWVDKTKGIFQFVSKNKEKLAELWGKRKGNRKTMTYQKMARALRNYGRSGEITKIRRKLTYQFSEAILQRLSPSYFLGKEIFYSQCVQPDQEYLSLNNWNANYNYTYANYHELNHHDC
Procedure, shortened: as §1

ELF4 = ELF4 (Homo sapiens, UniProt Q99607 1-663); settings: protein: recombinant; tags: N-terminal GST; dsDNA, one strand shown
ELF4, sequence (Q99607 whole entry): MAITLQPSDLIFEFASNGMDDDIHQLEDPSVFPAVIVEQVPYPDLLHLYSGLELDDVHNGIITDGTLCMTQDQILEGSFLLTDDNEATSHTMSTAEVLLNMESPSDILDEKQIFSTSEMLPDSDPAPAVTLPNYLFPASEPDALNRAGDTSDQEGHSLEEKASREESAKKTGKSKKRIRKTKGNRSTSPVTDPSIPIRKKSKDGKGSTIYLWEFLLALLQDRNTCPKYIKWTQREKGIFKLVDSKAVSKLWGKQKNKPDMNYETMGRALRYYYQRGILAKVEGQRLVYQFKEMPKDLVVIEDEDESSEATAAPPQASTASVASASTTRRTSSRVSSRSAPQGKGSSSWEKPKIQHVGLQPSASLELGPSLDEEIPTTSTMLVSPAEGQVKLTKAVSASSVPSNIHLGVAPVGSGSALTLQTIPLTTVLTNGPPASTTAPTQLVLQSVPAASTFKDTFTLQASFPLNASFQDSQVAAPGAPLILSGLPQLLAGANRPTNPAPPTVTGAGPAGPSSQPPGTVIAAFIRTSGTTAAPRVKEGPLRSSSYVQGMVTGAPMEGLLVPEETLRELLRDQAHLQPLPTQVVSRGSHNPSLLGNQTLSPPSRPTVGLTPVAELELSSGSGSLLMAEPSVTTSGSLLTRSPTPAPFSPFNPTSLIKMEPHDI
Procedure, shortened: as §1

ELK4 = target: T3, ELK4 (Homo sapiens, UniProt P28324-2 1-405); settings: protein: recombinant; tags: N-terminal GST; dsDNA, one strand shown
T3 sequence: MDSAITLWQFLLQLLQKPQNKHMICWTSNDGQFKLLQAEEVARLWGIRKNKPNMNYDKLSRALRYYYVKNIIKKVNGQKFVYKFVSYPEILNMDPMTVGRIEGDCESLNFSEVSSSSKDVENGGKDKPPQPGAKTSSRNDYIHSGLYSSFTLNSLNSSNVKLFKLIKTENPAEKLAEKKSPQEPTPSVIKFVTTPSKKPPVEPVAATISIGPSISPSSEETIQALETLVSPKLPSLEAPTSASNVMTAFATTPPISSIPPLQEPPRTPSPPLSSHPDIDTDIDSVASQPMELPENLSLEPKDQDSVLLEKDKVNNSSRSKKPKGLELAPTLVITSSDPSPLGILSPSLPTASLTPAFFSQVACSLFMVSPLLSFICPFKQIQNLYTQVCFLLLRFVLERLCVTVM
Procedure, shortened: as §1

ETV2 = target: T4, ETV2 (Homo sapiens, UniProt O00321 1-342); settings: protein: recombinant; tags: N-terminal GST; dsDNA, one strand shown
T4 sequence: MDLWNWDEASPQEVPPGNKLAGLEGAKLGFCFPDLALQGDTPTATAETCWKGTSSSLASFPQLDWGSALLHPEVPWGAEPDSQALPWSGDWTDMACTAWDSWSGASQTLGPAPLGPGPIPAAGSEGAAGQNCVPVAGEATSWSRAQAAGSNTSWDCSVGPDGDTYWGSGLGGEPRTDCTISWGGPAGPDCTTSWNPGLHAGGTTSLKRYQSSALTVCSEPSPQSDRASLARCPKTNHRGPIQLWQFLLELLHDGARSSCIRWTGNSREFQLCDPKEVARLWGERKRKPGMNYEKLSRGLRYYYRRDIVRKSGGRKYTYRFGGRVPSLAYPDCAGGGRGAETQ
Procedure, shortened: as §1

ELF3 = target: T5, ELF3 (Homo sapiens, UniProt P78545 1-371); settings: protein: recombinant; tags: N-terminal GST; dsDNA, one strand shown
T5 sequence: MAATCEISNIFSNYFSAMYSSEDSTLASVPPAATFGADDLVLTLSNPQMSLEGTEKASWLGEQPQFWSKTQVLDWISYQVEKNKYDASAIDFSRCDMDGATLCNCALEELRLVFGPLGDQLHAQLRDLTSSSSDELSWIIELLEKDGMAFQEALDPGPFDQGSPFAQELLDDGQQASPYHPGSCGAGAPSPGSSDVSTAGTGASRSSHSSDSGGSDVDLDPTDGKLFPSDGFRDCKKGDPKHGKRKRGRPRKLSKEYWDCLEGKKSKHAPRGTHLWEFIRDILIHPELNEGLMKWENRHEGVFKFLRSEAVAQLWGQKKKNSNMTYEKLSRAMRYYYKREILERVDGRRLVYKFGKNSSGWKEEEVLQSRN
Procedure, shortened: as §1

CRX = CRX (Homo sapiens, UniProt O43186 1-299); settings: protein: recombinant; tags: N-terminal GST; dsDNA, one strand shown
CRX, sequence (O43186 whole entry): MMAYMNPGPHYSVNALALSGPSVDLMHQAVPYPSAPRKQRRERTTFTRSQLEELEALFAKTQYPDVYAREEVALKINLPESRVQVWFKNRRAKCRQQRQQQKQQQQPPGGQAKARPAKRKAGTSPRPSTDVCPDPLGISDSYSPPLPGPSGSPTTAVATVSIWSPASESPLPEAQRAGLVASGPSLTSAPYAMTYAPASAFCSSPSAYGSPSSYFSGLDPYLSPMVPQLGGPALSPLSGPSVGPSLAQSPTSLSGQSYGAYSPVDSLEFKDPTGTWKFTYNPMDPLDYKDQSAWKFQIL
Procedure, shortened: as §1

ETV1 = ETV1 (Homo sapiens, UniProt P50549 1-477); settings: protein: recombinant; tags: N-terminal GST; dsDNA, one strand shown
ETV1, sequence (P50549 whole entry): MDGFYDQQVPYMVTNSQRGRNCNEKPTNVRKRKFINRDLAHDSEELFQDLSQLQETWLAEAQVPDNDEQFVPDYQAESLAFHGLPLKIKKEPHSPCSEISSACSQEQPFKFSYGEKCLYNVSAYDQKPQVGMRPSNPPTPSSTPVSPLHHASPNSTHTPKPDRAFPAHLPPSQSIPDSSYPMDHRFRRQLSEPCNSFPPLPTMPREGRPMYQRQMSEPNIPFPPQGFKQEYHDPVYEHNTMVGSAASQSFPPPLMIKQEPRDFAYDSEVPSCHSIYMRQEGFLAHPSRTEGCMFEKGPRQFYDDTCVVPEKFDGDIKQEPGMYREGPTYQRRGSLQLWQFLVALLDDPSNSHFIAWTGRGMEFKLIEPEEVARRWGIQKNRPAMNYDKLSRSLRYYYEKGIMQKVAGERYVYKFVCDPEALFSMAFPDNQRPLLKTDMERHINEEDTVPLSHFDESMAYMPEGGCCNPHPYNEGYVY
Procedure, shortened: as §1

With TAACAC the binding signal (FEV) was 1.24 fold enrichment (6-mer frequency, TF over GST control), the binding signal (ETV5) was 1.23 fold enrichment (6-mer frequency, TF over GST control) and the binding signal (HSF1) was 1.2 fold enrichment (6-mer frequency, TF over GST control). The binding signal (SPIC) was 1.39 fold enrichment (6-mer frequency, TF over GST control), the binding signal (ELF4) was 1.26 fold enrichment (6-mer frequency, TF over GST control) and the binding signal (ELK4) was 1.32 fold enrichment (6-mer frequency, TF over GST control). For the same sequence, the binding signal (ETV2) was 1.15 fold enrichment (6-mer frequency, TF over GST control), the binding signal (ELF3) was 1.16 fold enrichment (6-mer frequency, TF over GST control) and the binding signal (CRX) was 1.56 fold enrichment (6-mer frequency, TF over GST control). For the same sequence, the binding signal (ETV1) was 1.19 fold enrichment (6-mer frequency, TF over GST control).

— paper PMC7862700, “An all-to-all approach to the identification of sequence-specific readers for epigenetic DNA modifications on cytosine”
